Sampled rows, rich in hits. Any-hit rate of the full collection: about 6.2%.
HCMV antiviral: blocks human cytomegalovirus replication. HFF cells, HCMV-luciferase reporter, 72 h; active compounds read low. activity change, negative = inhibition, % at 57.5 µM. hit rate 4.5% among 410,000; in the data active = activity change below about -60%; inconclusive = no clear call, values can overlap the other calls; inactive = above about -39%
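Cell-based, HFFs, 1000 cells/well, 16 h 37C; cpds in DMSO + HCMV-luc, MOI 1 PFU/cell; 72 h 37C; OneGlo luminescence after 5 min RT; norm. to buffer vs Salinomycin 10uM.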
MARV entry inh: Marburg virus entry inhibition | Marburg virus pseudotyped entry inhibition, cell reporter | hit rate 1.8% among 300,000 | Potency, µM (doses to about 37.8 µM), for the others: at the highest dose activity change, negative = inhibition, hits mostly inhibitors; calls by dose curve; tested in HEK293 cells; note: potency is the fitted concentration of half-maximal effect
FMDV inh: blocks foot and mouth disease virus; AID 1159524; FMDV antiviral cell-based qHTS; Potency, µM (titrated, usually from 57.9 µM), without a hit: at the highest dose activity change, negative = inhibition, hits mostly inhibitors; hit rate 1.2% among 410,000; calls by dose curve; tested in HEK293T cells; note: read-out not given here; potency is the fitted concentration of half-maximal effect; nearly all actives have a fitted effect of over 45% in size
LASV entry inh: inhibitors of Lassa virus binding or cell entry; Lassa virus pseudotype entry inhibition, cell reporter; Potency, µM (highest dose often 37.9 µM), inactives show top-dose activity change, negative = inhibition, hits mostly inhibitors; hit rate 1.2% among 300,000; AID 540256; calls by dose curve; tested in HEK293 cells; note: potency is the fitted concentration of half-maximal effect; nearly all actives have a fitted effect of over 50% in size
Numbers without * were called inactive; [ ] = dose if it differs, or a comment. % is set by controls: 0 for no effect and ±100 for the full control effect.

Screening COc1ccc(OC)c(S(=O)(=O)NCCS(=O)(=O)N2CCN(c3ccccc3F)CC2)c1 returned HCMV antiviral -7, FMDV inh 14% and LASV entry inh -25%[46.1 µM].
Screening O=C(Nc1ccc2oc(-c3ccc4ccccc4c3)nc2c1)c1cc(Br)ccc1Cl returned HCMV antiviral 52, FMDV inh 46% and LASV entry inh -1%[46.1 µM].
Screening O=C1c2ccccc2NC(c2ccc(O)cc2)N1/N=C/c1ccc(O)cc1 (centres undefined) returned HCMV antiviral 76, MARV entry inh inconclusive, FMDV inh 14% and LASV entry inh inconclusive.
Screening COc1cc(C(=O)NC(=S)NNC(=O)c2ccc3c(c2)OCO3)cc(OC)c1OC returned HCMV antiviral 27, MARV entry inh -29%[46.1 µM], FMDV inh 3% and LASV entry inh inconclusive.
`CCN(C[C@H]1N[C@@](C)(C(=O)OC)[C@H]2C(=O)N(C)C(=O)[C@@H]12)C(=O)c1ccc(C(C)(C)C)cc1` gave HCMV antiviral -6 and FMDV inh -3%.
Screening CCN(CC)CC(=O)Nc1ccc(-c2nc3cc(NC(=O)CN(CC)CC)ccc3o2)cc1 returned HCMV antiviral 140, MARV entry inh 0.71µM*, FMDV inh 14% and LASV entry inh 11%.
For COc1ccc(S(=O)(=O)N2CCC(Oc3ccc(-n4cnnn4)cc3)CC2)cc1 the results were HCMV antiviral -11, MARV entry inh -5%[46.1 µM], FMDV inh -7% and LASV entry inh 20%[46.1 µM].
`O=C(CCNS(=O)(=O)c1ccccc1C(F)(F)F)N1CCN(C(c2ccccc2)c2ccccc2)CC1` gave HCMV antiviral -19, MARV entry inh 7.1µM*, FMDV inh inconclusive and LASV entry inh inconclusive.
For O=C(Nc1ccncc1)C1COc2ccccc2O1 (centres undefined) the results were HCMV antiviral -25, MARV entry inh -1%, FMDV inh -4% and LASV entry inh 18%.
Screening CCN(CC)S(=O)(=O)c1ccc(/C=C/C(=O)OCC(=O)N(C)C)cc1 returned HCMV antiviral -14, MARV entry inh 18%[46.1 µM] and FMDV inh -5%.
`C[C@H]1CC[C@]2(NC1)O[C@H]1C[C@H]3[C@@H]4CC[C@H]5C[C@@H](O[C@@H]6O[C@H](CO)[C@H](O[C@@H]7O[C@H](CO)[C@@H](O)[C@H](O[C@@H]8OC[C@@H](O)[C@H](O)[C@H]8O)[C@H]7O[C@@H]7O[C@H](CO)[C@@H](O)[C@H](O)[C@H]7O)[C@H](O)[C@H]6O)CC[C@]5(C)[C@H]4CC[C@]3(C)[C@H]1[C@@H]2C` gave FMDV inh 25µM*.
`CCCSc1nnc(NC(=O)CCc2ccccc2)s1` gave HCMV antiviral -31 and FMDV inh -3%.
For Cc1cc(C)c[n+](C(C)C(=O)c2ccc(-c3ccccc3)cc2)c1 (centres undefined) the results were HCMV antiviral -99*, MARV entry inh inconclusive, FMDV inh inconclusive and LASV entry inh -21%.
For O=C(CC(=O)N/N=C/c1ccc(C(=O)O)cc1)NCCc1ccccc1 the results were HCMV antiviral -97* and FMDV inh -1%.
`O=C(N/N=C/c1cccnc1)c1cccc(Br)c1` gave HCMV antiviral 11 and FMDV inh 27%.
Screening c1cncc(-c2nc(NCC3COc4ccccc4O3)c3ccccc3n2)c1 (centres undefined) returned HCMV antiviral -17, MARV entry inh inconclusive, FMDV inh 22µM* and LASV entry inh -30%.
`O=c1c2ccccc2nc(-c2ccccc2)n1O` gave HCMV antiviral -14 and FMDV inh -11%.
Cc1ccc(-n2ncc(C(=O)NCCN3CCC(Cc4ccccc4)CC3)c2C2CCN(C(=O)OC(C)(C)C)CC2)cc1 was read as HCMV antiviral active, FMDV inh -15% and LASV entry inh inconclusive.
For Cn1c(C(=O)N2CCCC(C(=O)NCCCc3ccccc3)C2)cc2sccc21 (centres undefined) the results were HCMV antiviral -8, MARV entry inh inconclusive, FMDV inh inconclusive and LASV entry inh -12%.
For Nc1nonc1-n1nnc(C(=O)N/N=C/c2ccc(F)cc2)c1-c1cccs1 the results were HCMV antiviral active, MARV entry inh -17%[46.1 µM], FMDV inh 2% and LASV entry inh -6%[46.1 µM].
`CC1(C)Oc2ccc3ccc(=O)oc3c2/C(=C/Nc2ccc(O)cc2)C1=O` gave HCMV antiviral -85*, MARV entry inh inconclusive, FMDV inh inconclusive and LASV entry inh inconclusive.
CN(C)c1ccc(CNC(=O)Cn2c(-c3cccs3)cc3cc(Cl)ccc32)cc1 was read as HCMV antiviral -71*, FMDV inh -7% and LASV entry inh 8%[46.1 µM].
`COc1ccccc1-c1cn(CC[C@@H]2CC[C@H](NC(=O)C3CCC3)[C@@H](CO)O2)nn1` gave HCMV antiviral -4 and FMDV inh -1%.
`CSc1ccc(Cn2c(C)c(C(=O)NCc3cccc(Cl)c3)sc2=O)cc1` gave HCMV antiviral -31 and FMDV inh -28%.
`O=[N+]([O-])c1ccc(-c2nc(-c3ccc(F)cc3)c(-c3ccncc3)[nH]2)cc1` gave MARV entry inh 8.2µM* and LASV entry inh inconclusive.
O=C(Nc1ccc(Cl)cc1)c1ccc(OC2CSC2)cc1 was read as HCMV antiviral -6 and FMDV inh 68%.
Screening COc1cc(NC(=S)NC2CC2)c(OC)cc1Cl returned HCMV antiviral -81*, MARV entry inh 0%, FMDV inh -1% and LASV entry inh -3%.
C[C@H]1O[C@@H](O[C@H]2[C@@H](O)C[C@H](O[C@H]3[C@@H](O)C[C@H](O[C@H]4CC[C@@]5(C)[C@H](CC[C@@H]6[C@@H]5CC[C@]5(C)[C@@H](C7=CC(=O)OC7)CC[C@]65O)C4)O[C@@H]3C)O[C@@H]2C)C[C@H](O)[C@@H]1O was read as MARV entry inh 0.058µM*, FMDV inh inconclusive and LASV entry inh 0.21µM*.
`COC(=O)[C@@]1(Cc2ccc(F)cc2)[C@H]2c3cc(C(=O)N(C)C)n(Cc4cc(C)n(C)n4)c3C[C@H]2CN1C(=O)c1ccccc1` gave HCMV antiviral -8 and FMDV inh -17%.
Screening Cc1cccc(OCCNC(=S)NC(=O)c2cncc(Br)c2)c1 returned HCMV antiviral -5, MARV entry inh 5%, FMDV inh -26% and LASV entry inh -2%.
`CCOC(=O)c1sc(NC(=O)c2cc(-c3ccc(C)cc3)nc3ccccc23)c(C#N)c1C` gave HCMV antiviral -103*, MARV entry inh 18%, FMDV inh inconclusive and LASV entry inh 5%.
Screening Cc1csc(NC(=O)CSc2ncc(-c3ccccc3)[nH]2)n1 returned HCMV antiviral -98*, MARV entry inh -3%, FMDV inh 2% and LASV entry inh 3%.
`O=C(Nc1cccc(F)c1)c1ccco1` gave HCMV antiviral inconclusive, MARV entry inh 15%[46.1 µM], FMDV inh -2% and LASV entry inh 2%[46.1 µM].
Screening C/C(N)=C(/C#N)C(=O)COc1ncnc2ccccc12 returned HCMV antiviral 14, MARV entry inh 23%, FMDV inh 10% and LASV entry inh 8%.
For CC(C)Nc1nc(NCCOc2ccccc2Cl)c2sc(-c3ccccc3)cc2n1 the results were HCMV antiviral -101* and FMDV inh inconclusive.
`CC(=O)Nc1ccc(S(=O)(=O)N2c3ccccc3C(C)=CC2(C)C)cc1` gave HCMV antiviral -80*, MARV entry inh inconclusive, FMDV inh 1% and LASV entry inh inconclusive.
For COc1cccc(NC(=O)CSc2ccc(-c3sc(C)nc3C)nn2)c1 the results were HCMV antiviral 13, MARV entry inh inconclusive, FMDV inh 32µM* and LASV entry inh inconclusive.
Screening O=C(CN1CCN(c2ccccc2)CC1)Nc1ccccc1Sc1ccccc1 returned HCMV antiviral -29, MARV entry inh 4.5µM*, FMDV inh -1% and LASV entry inh inconclusive.
COc1ccc(C(=O)N/N=C/c2ccc(OC)c(COc3ccc(F)cc3F)c2)cc1 was read as HCMV antiviral 33, MARV entry inh inconclusive, FMDV inh inconclusive and LASV entry inh 2.2µM*.
